# Results taken from the supplement of paper PMC9694430.
# Legend:
# Assay in all cases: thermal shift delta Tm vs DMSO control; higher = stronger stabilization (binding)
# Details in all cases: 12.5 µM; protein concentration 2 µM
# LOC_OS02G45750-cb003 = test system: LOC_OS02G45750-cb003
# How it was run: (§1)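 Compounds dissolved in DMSO were added to purified rice kinase domain constructs, which had been expressed in E. coli, for differential scanning fluorimetry. Each well held 19.5 μl of 2 μM kinase in 100 mM potassium phosphate pH 7.5, 150 mM NaCl, 10% glycerol and 5 × SYPRO Orange. Fluorescence was followed from 25°C to 95°C at a rate of 0.05°C/s. Shifts in Boltzmann-fitted melting temperature are triplicate means relative to DMSO-only protein.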
# LOC_OS02G54510-cb004 = test system: LOC_OS02G54510-cb004
# How it was run: as §1
# LOC_OS03G04050-cb001 = test system: LOC_OS03G04050-cb001
# How it was run: as §1
# LOC_OS03G12390-cb001 = test system: LOC_OS03G12390-cb001
# How it was run: as §1
# LOC_OS03G27990-cb004 = test system: LOC_OS03G27990-cb004
# How it was run: as §1
# LOC_OS03G50450-cb001 = test system: LOC_OS03G50450-cb001
# How it was run: as §1
# LOC_OS03G50810-cb003 = test system: LOC_OS03G50810-cb003
# How it was run: as §1
# LOC_OS04G35114-cb001 = test system: LOC_OS04G35114-cb001
# How it was run: as §1
# LOC_OS04G38480-cb003 = test system: T1, LOC_OS04G38480-cb003
# T1 sequence (whole entry): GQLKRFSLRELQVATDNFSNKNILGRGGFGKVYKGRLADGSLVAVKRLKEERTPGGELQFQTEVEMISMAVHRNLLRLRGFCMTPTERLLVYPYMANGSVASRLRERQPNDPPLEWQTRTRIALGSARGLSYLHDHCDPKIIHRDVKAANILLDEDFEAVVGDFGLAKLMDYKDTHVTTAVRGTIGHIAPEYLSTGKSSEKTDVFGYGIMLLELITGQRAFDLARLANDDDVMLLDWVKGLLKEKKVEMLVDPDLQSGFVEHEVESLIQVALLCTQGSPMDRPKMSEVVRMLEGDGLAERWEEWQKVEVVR
# How it was run: as §1
# LOC_OS04G41100-cb001 = test system: T2, LOC_OS04G41100-cb001
# T2 sequence (whole entry): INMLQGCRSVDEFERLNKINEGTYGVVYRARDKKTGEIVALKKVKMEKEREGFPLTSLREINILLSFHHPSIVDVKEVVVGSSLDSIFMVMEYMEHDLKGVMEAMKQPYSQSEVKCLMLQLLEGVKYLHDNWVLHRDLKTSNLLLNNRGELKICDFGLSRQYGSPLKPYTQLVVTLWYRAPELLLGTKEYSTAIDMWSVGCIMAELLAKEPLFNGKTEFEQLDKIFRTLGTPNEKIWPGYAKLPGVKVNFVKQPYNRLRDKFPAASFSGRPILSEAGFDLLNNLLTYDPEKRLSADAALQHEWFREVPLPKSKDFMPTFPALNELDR
# How it was run: as §1
# LOC_OS04G57630-cb004 = test system: LOC_OS04G57630-cb004
# How it was run: as §1
# LOC_OS05G07850-cb002 = test system: LOC_OS05G07850-cb002
# How it was run: as §1
# LOC_OS05G16824-cb004 = test system: LOC_OS05G16824-cb004
# How it was run: as §1
# LOC_OS05G28520-cb001 = test system: LOC_OS05G28520-cb001
# How it was run: as §1
# LOC_OS05G30820-cb001 = test system: LOC_OS05G30820-cb001
# How it was run: as §1
# LOC_OS05G43570-cb004 = test system: LOC_OS05G43570-cb004
# How it was run: as §1
# LOC_OS06G16330-cb003 = test system: LOC_OS06G16330-cb003
# Chain of LOC_OS06G16330-cb003 (as listed by the source): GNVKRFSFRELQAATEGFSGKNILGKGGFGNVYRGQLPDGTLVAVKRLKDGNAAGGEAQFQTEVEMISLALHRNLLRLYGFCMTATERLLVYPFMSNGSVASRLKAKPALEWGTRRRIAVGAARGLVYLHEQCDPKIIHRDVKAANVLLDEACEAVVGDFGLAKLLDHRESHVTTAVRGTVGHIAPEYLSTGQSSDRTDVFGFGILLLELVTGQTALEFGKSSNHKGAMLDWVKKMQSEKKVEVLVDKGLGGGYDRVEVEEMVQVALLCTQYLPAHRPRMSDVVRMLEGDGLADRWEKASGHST
# How it was run: as §1
# LOC_OS06G22820-cb001 = test system: T3, LOC_OS06G22820-cb001
# T3 sequence (whole entry): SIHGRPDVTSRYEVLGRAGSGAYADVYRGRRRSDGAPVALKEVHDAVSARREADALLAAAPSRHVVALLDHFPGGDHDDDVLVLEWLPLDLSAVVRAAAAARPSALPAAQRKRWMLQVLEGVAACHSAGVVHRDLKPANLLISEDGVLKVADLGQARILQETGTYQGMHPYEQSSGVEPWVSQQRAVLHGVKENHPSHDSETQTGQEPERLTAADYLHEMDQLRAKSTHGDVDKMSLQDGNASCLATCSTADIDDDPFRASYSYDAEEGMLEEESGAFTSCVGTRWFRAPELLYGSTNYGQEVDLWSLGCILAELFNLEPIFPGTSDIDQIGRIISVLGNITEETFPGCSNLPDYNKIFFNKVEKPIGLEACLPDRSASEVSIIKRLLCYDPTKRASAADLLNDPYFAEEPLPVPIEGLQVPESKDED
# How it was run: as §1
# LOC_OS07G06570-cb004 = test system: LOC_OS07G06570-cb004
# How it was run: as §1
# LOC_OS07G07230-cb001 = test system: LOC_OS07G07230-cb001
# How it was run: as §1
SMILES,thermal shift delta Tm (LOC_OS02G45750-cb003),thermal shift delta Tm (LOC_OS02G54510-cb004),thermal shift delta Tm (LOC_OS03G04050-cb001),thermal shift delta Tm (LOC_OS03G12390-cb001),thermal shift delta Tm (LOC_OS03G27990-cb004),thermal shift delta Tm (LOC_OS03G50450-cb001),thermal shift delta Tm (LOC_OS03G50810-cb003),thermal shift delta Tm (LOC_OS04G35114-cb001),thermal shift delta Tm (LOC_OS04G38480-cb003),thermal shift delta Tm (LOC_OS04G41100-cb001),thermal shift delta Tm (LOC_OS04G57630-cb004),thermal shift delta Tm (LOC_OS05G07850-cb002),thermal shift delta Tm (LOC_OS05G16824-cb004),thermal shift delta Tm (LOC_OS05G28520-cb001),thermal shift delta Tm (LOC_OS05G30820-cb001),thermal shift delta Tm (LOC_OS05G43570-cb004),thermal shift delta Tm (LOC_OS06G16330-cb003),thermal shift delta Tm (LOC_OS06G22820-cb001),thermal shift delta Tm (LOC_OS07G06570-cb004),thermal shift delta Tm (LOC_OS07G07230-cb001)
COc1ccc(CNC(=O)Nc2ncc([N+](=O)[O-])s2)cc1,0.37 °C,-0.05 °C,0.67 °C,0.15 °C,0.48 °C,0.41 °C,0.22 °C,0.93 °C,1.93 °C,0.59 °C,-0.18 °C,-0.24 °C,0.88 °C,1.04 °C,0.63 °C,0.59 °C,0.38 °C,0.52 °C,0.68 °C,0.25 °C
Cc1cnc(Nc2ccc(N3CCN(C)CC3)cc2)nc1Nc1cccc(S(=O)(=O)NC(C)(C)C)c1,2.16 °C,1.6 °C,0.74 °C,3.11 °C,1.77 °C,2.4 °C,3.61 °C,3.61 °C,2.7 °C,0.79 °C,2.45 °C,10.4 °C,7.7 °C,1.9 °C,0.89 °C,0.98 °C,5.92 °C,0.43 °C,0.63 °C,-0.42 °C
CN(C)C/C=C/C(=O)Nc1cc2c(Nc3ccc(F)c(Cl)c3)ncnc2cc1O[C@H]1CCOC1 [Afatinib (BIBW2992) Dimaleate],1.42 °C,0.08 °C,0.35 °C,2.3 °C,1.68 °C,0.41 °C,1.38 °C,5.35 °C,2.08 °C,0.45 °C,1.02 °C,7.65 °C,-0.29 °C,0.44 °C,0.24 °C,0.46 °C,2.05 °C,0.61 °C,1.27 °C,0.08 °C
"Cc1cc(C(=O)Nc2nc3cccc(Cl)c3n2[C@@H]2CCCCN(C(=O)/C=C/CN(C)C)C2)ccn1 [Nazartinib (EGF816, NVS-816)]",0.42 °C,0.81 °C,0.51 °C,2.23 °C,1.56 °C,0.64 °C,0.51 °C,1.87 °C,2.14 °C,0.6 °C,0.04 °C,3.43 °C,-0.02 °C,0.54 °C,0.6 °C,0.38 °C,0.74 °C,0.4 °C,1.91 °C,0.43 °C
COc1cc2/c(=N/c3ccc(Br)cc3F)nc[nH]c2cc1OCC1CCN(C)CC1 [Vandetanib (ZD6474)],3.64 °C,0.98 °C,0.67 °C,2.45 °C,2.29 °C,1.05 °C,2.26 °C,8.6 °C,3.76 °C,0.73 °C,2.9 °C,9.77 °C,2.5 °C,0.62 °C,0.52 °C,-0.25 °C,9.59 °C,1.8 °C,4.17 °C,0.94 °C
CN1CCN(CCOc2cc(OC3CCOCC3)c3c(Nc4c(Cl)ccc5c4OCO5)ncnc3c2)CC1 [Saracatinib (AZD0530)],2.36 °C,0.77 °C,0.38 °C,2.47 °C,1.15 °C,0.13 °C,3.05 °C,7.08 °C,3.11 °C,0.53 °C,0.78 °C,7.68 °C,3.59 °C,0.24 °C,0.41 °C,0.7 °C,7.52 °C,0.89 °C,1.29 °C,0.13 °C
COc1ccc(CCNCc2ccc(OCc3ccc(Cl)nc3)c(OC)c2)cc1OC,-0.45 °C,0 °C,0 °C,-0.53 °C,0.12 °C,-0.17 °C,0.18 °C,0.23 °C,0.05 °C,0.41 °C,0.32 °C,-0.86 °C,-5.08 °C,0.09 °C,0.33 °C,-0.15 °C,-0.05 °C,0.26 °C,0.85 °C,0.59 °C
O=C(Nc1ccc(OC(F)(F)F)cc1)c1sccc1NCc1ccnc2ccccc12,0.52 °C,4.36 °C,0.44 °C,0.88 °C,0.45 °C,0.51 °C,0.48 °C,0.29 °C,0.95 °C,0.59 °C,0.49 °C,2.25 °C,-0.83 °C,0.05 °C,0.65 °C,0.67 °C,0.61 °C,0.92 °C,0.2 °C,-0.46 °C
COC1(c2sc3c(N4CCOCC4)nc(-c4cnc(N)nc4)nc3c2C)COC1,1.67 °C,3.13 °C,-0.01 °C,0.74 °C,0.96 °C,4.14 °C,0.91 °C,2.13 °C,1.11 °C,0.5 °C,0.27 °C,5.18 °C,1.1 °C,0.27 °C,0.59 °C,1.45 °C,3.12 °C,0.17 °C,0.85 °C,0.65 °C
CN1CCC(Nc2nc(Nc3ccc(Oc4ccccc4)cc3)c3c(=O)[nH]cc(Br)c3n2)CC1,6.91 °C,0.98 °C,0.8 °C,2.05 °C,1.75 °C,1.67 °C,2.6 °C,4.37 °C,2.13 °C,0.75 °C,1.8 °C,7.31 °C,9.77 °C,1.25 °C,1.19 °C,1.11 °C,2.6 °C,0.71 °C,-0.18 °C,-0.18 °C
CN(C[C@@H]1COCCO1)S(=O)(=O)Nc1ccc2ccc3ncc(-c4cnn(C)c4)cc3c(=O)c2c1,9.61 °C,0.42 °C,0.37 °C,0.09 °C,1.72 °C,0.44 °C,3.78 °C,7.88 °C,2.89 °C,0.3 °C,4.12 °C,10.5 °C,7.72 °C,0.77 °C,1.85 °C,0.41 °C,7.23 °C,0.65 °C,1.07 °C,0.63 °C
COc1cccc(-n2c(=O)[nH]c3cc(Cl)n(-c4ccc(-c5cccc(OC)c5O)cc4)c3c2=O)c1,0.85 °C,0.06 °C,0.3 °C,0.12 °C,0.42 °C,0.22 °C,0.35 °C,0.59 °C,1.27 °C,0.29 °C,0.32 °C,-0.83 °C,-0.73 °C,0.37 °C,0.41 °C,0.59 °C,-0.14 °C,0.65 °C,1.02 °C,0.5 °C
CN1CCN(c2ccc3nc(-c4c(N)c5c(F)cccc5[nH]c4=O)[nH]c3c2)CC1 [Dovitinib (TKI-258) Dilactic Acid],16.3 °C,1.95 °C,0.96 °C,4.57 °C,8.19 °C,5.49 °C,1.54 °C,9.41 °C,1.48 °C,0.82 °C,3.62 °C,8.93 °C,15.7 °C,1.54 °C,1.04 °C,1.01 °C,6.51 °C,0.63 °C,1.1 °C,0.06 °C
